The campaign covered roughly 5,500 compounds. About 2,000 (36%) were called active. Roughly 18% stayed inconclusive and do not appear here. No stated cut-off is given here; in the data, active means normalized growth mostly below about 0.91 (no sharp cut-off); inconclusive means no clear call, values can overlap the other calls; inactive means mostly above about 0.92. This is one part of the list.
Experiment: chemical genetic growth profiling, strain panel (AID 1159580);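 further: tested at 20 µM; growth read once vehicle control cultures reached saturation at 30 °C; 1 = growth at the plate median or of vehicle wells; lower values mean less growth of the strain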
Settings: growth OD

Measured: normalized growth

COC1=C(OC)C(=O)C(C/C=C(\C)CC/C=C(\C)CC/C=C(\C)CC/C=C(/C)CC/C=C(\C)CC/C=C(\C)CC/C=C(\C)CC/C=C(\C)CC/C=C(\C)CCC=C(C)C)=C(C)C1=O
inactive: S. cerevisiae deletion strains, locus YJR043C, strain POL32, hits give low values 1.03 | S. cerevisiae deletion strains, locus YJR066W, strain TOR1, hits give low values 0.982 | S. cerevisiae deletion strains, locus YKL009W, strain mrt4, hits give low values 1.07 | S. cerevisiae deletion strains, locus YKL068W, hits give low values 0.99 | S. cerevisiae deletion strains, locus YKL085W, strain MDH1 (second series), hits give low values 1 | S. cerevisiae deletion strains, locus YKL085W, strain MDH1, hits give low values 1 | S. cerevisiae deletion strains, locus YKL160W, strain elf1, hits give low values 0.988 | S. cerevisiae deletion strains, locus YKR001C, strain vps1, hits give low values 0.999 | S. cerevisiae deletion strains, locus YKR026C, strain gcn3, hits give low values 0.986 | S. cerevisiae deletion strains, locus YKR091W, strain srl3, hits give low values 0.98 | S. cerevisiae deletion strains, locus YLL001W, strain dnm1, hits give low values 0.974 | S. cerevisiae deletion strains, locus YLL026W, hits give low values 1 | S. cerevisiae deletion strains, locus YLL041C, strain sdh2, hits give low values 0.973 | S. cerevisiae deletion strains, locus YLR027C, strain aat2, hits give low values 0.988 | S. cerevisiae deletion strains, locus YLR039C, strain RIC1, hits give low values 1.04 | S. cerevisiae deletion strains, locus YLR058C, strain SHM2, hits give low values 0.985 | S. cerevisiae deletion strains, locus YLR102C, strain apc9, hits give low values 0.994 | S. cerevisiae deletion strains, locus YLR113W, strain HOG1, hits give low values 0.986 | S. cerevisiae deletion strains, locus YLR221C, strain rsa3, hits give low values 0.97 | S. cerevisiae deletion strains, locus YLR258W, strain gsy2, hits give low values 0.982 | S. cerevisiae deletion strains, locus YLR262C, strain YPT6 (second series), hits give low values 0.942 | S. cerevisiae deletion strains, locus YLR262C, strain YPT6, hits give low values 0.972 | S. cerevisiae deletion strains, locus YLR268W, strain sec22, hits give low values 1.03 | S. cerevisiae deletion strains, locus YLR320W, strain mms22, hits give low values 0.991 | S. cerevisiae deletion strains, locus YLR330W, strain CHS5, hits give low values 1.01 | S. cerevisiae deletion strains, locus YLR342W, strain FKS1 (second series), hits give low values 1.1 | S. cerevisiae deletion strains, locus YLR342W, strain FKS1, hits give low values 0.96 | S. cerevisiae deletion strains, locus YLR357W, strain rsc2, hits give low values 0.987 | S. cerevisiae deletion strains, locus YLR370C, strain arc18, hits give low values 0.953 | S. cerevisiae deletion strains, locus YLR371W, strain rom2, hits give low values 0.99 | S. cerevisiae deletion strains, locus YLR384C, strain iki3, hits give low values 0.988 | S. cerevisiae deletion strains, locus YLR418C, strain cdc73, hits give low values 0.997 | S. cerevisiae deletion strains, locus YML016C, strain PPZ1, hits give low values 1.01 | S. cerevisiae deletion strains, locus YML032C, strain rad52, hits give low values 0.971 | S. cerevisiae deletion strains, locus YML120C, strain ndi1, hits give low values 0.985 | S. cerevisiae deletion strains, locus YML124C, strain tub3, hits give low values 0.99 | S. cerevisiae deletion strains, locus YMR058W, strain fet3, hits give low values 0.977 | S. cerevisiae deletion strains, locus YMR078C, strain ctf18, hits give low values 0.992 | S. cerevisiae deletion strains, locus YMR125W, strain sto1, hits give low values 0.972 | S. cerevisiae deletion strains, locus YMR129W, hits give low values 0.974 | S. cerevisiae deletion strains, locus YMR205C, strain PFK2, hits give low values 1.01 | S. cerevisiae deletion strains, locus YMR223W, strain ubp8, hits give low values 1.01 | S. cerevisiae deletion strains, locus YMR231W, strain pep5, hits give low values 0.981 | S. cerevisiae deletion strains, locus YMR307W, strain GAS1, hits give low values 1.13 | S. cerevisiae deletion strains, locus YNL067W, strain RPL9B, hits give low values 0.995 | S. cerevisiae deletion strains, locus YNL071W, strain lat1, hits give low values 0.965 | S. cerevisiae deletion strains, locus YNL183C, strain NPR1, hits give low values 0.982 | S. cerevisiae deletion strains, locus YNL209W, strain ssb2, hits give low values 0.971 | S. cerevisiae deletion strains, locus YNL233W, strain BNI4, hits give low values 1 | S. cerevisiae deletion strains, locus YNL248C, strain rpa49, hits give low values 0.974 | S. cerevisiae deletion strains, locus YNL250W, strain rad50, hits give low values 0.985 | S. cerevisiae deletion strains, locus YNL271C, strain bni1, hits give low values 1.02 | S. cerevisiae deletion strains, locus YNL298W, strain CLA4, hits give low values 0.998 | S. cerevisiae deletion strains, locus YNL307C, strain MCK1, hits give low values 0.995 | S. cerevisiae deletion strains, locus YNL322C, strain KRE1 (second series), hits give low values 0.958 | S. cerevisiae deletion strains, locus YNL322C, strain KRE1, hits give low values 0.994 | S. cerevisiae deletion strains, locus YNR049C, strain mso1, hits give low values 0.971 | S. cerevisiae deletion strains, locus YNR052C, strain pop2, hits give low values 1 | S. cerevisiae deletion strains, locus YOL012C, strain htz1 0.872 | S. cerevisiae deletion strains, locus YOL147C, strain pex11, hits give low values 1 | S. cerevisiae deletion strains, locus YOR001W, strain rrp6, hits give low values 0.932 | S. cerevisiae deletion strains, locus YOR061W, strain CKA2, hits give low values 0.981 | S. cerevisiae deletion strains, locus YOR069W, strain VPS5, hits give low values 1.01 | S. cerevisiae deletion strains, locus YOR070C, strain gyp1, hits give low values 0.975 | S. cerevisiae deletion strains, locus YOR080W, strain dia2, hits give low values 0.999 | S. cerevisiae deletion strains, locus YOR083W, strain WHI5, hits give low values 0.998 | S. cerevisiae deletion strains, locus YOR106W, strain vam3, hits give low values 0.973 | S. cerevisiae deletion strains, locus YOR136W, strain idh2, hits give low values 0.998 | S. cerevisiae deletion strains, locus YOR144C, strain elg1, hits give low values 0.987 | S. cerevisiae deletion strains, locus YOR184W, strain ser1, hits give low values 1 | S. cerevisiae deletion strains, locus YOR231W, strain MKK1, hits give low values 1.05 | S. cerevisiae deletion strains, locus YOR265W, strain rbl2, hits give low values 0.99 | S. cerevisiae deletion strains, locus YOR270C, strain vph1, hits give low values 0.967 | S. cerevisiae deletion strains, locus YOR290C, strain snf2, hits give low values 0.992 | S. cerevisiae deletion strains, locus YOR316C, strain cot1, hits give low values 0.994 | S. cerevisiae deletion strains, locus YPL051W, strain arl3, hits give low values 1 | S. cerevisiae deletion strains, locus YPL055C, strain LGE1, hits give low values 1.02 | S. cerevisiae deletion strains, locus YPL078C, strain atp4, hits give low values 0.965 | S. cerevisiae deletion strains, locus YPL106C, strain sse1, hits give low values 0.963 | S. cerevisiae deletion strains, locus YPL240C, strain hsp82, hits give low values 0.982 | S. cerevisiae deletion strains, locus YPL241C, strain CIN2, hits give low values 0.996 | S. cerevisiae deletion strains, locus YPL256C, strain CLN2, hits give low values 1.04 | S. cerevisiae deletion strains, locus YPR119W, strain clb2, hits give low values 0.981 | S. cerevisiae deletion strains, locus YPR141C, strain kar3, hits give low values 0.981 | S. cerevisiae deletion strains, locus YPR163C, strain tif3, hits give low values 0.992 | S. cerevisiae deletion strains, locus YPR167C, strain met16, hits give low values 0.982 | S. cerevisiae deletion strains, strain wtn01, hits give low values 1.02 | S. cerevisiae strains, strain wild type, hits give low values 1.01

Reference: PubChem BioAssay AID1159580 (chemical genetic matrix, 2015)
